Sampled rows, rich in hits. Any-hit rate of the full collection: about 7%.
PI5P4Ka inh: blocks human PI5P4K alpha kinase activity; P48426; PI5P4Kalpha enzyme, ADP-Glo luminescence, 60 min; stronger effect = lower value; max response, %; hit rate 1.2% among 330,000; AID 652105; active = max response of -50% or lower; inconclusive = between -30% and -50%; inactive = -30% or higher; also: value at the top dose of about 77 µM; % is scaled to controls: 0 for no effect and ±100 for the full control effect
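ADP-Glo luminescence end-point read after a 60 min room-temperature kinase reaction of PI5P4Kalpha plus substrate, initiated with ATP at 5 microM final. Buffer: 0.038 M HEPES pH 7.4, EGTA, 0.1% CHAPS, 5% DMSO.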
HP1b binding inh: HP1-beta chromodomain-methylated histone interaction inhibition. AlphaScreen HP1-beta / biotin-H3K9me3 peptide binding. AID 540317. P83916. hit rate 0.56% among 390,000. Potency, µM (doses to about 114 µM), without a hit: at the highest dose activity change, negative = inhibition, hits mostly inhibitors; also: potency is read from the fitted curve at half-maximal effect; nearly all actives have a fitted effect of over 70% in size
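HP1-beta protein (50 nM final) preincubated 30 min at room temperature with biotinylated H3(1-18)K9me3 peptide (50 nM) in PBS pH 7.4, 0.01% Tween-20, then compound added for 30 min. AlphaScreen streptavidin donor/nickel chelate acceptor beads (10 ug/mL final), 30 min dark, luminescence read.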
PLK1 PBD inh: blocks phosphopeptide binding to human PLK1 polo-box domain | hit rate 2.8% among 360,000 | Plk1 PBD binding of FITC phosphopeptide, fluorescence polarization | Potency, µM, inactives show max response, negative = inhibition, most hits filed as inhibitors; also: potency is read from the fitted curve at half-maximal effect; series mostly up to about 57 µM; % is scaled to controls: 0 for no effect and ±100 for the full control effect; nearly all actives have a fitted effect of over 65% in size
JMJD2A Tudor: blocks the human JMJD2A Tudor domain; AlphaScreen JMJD2A-Tudor / H3K4me3 peptide binding; Potency, µM (highest dose often 114 µM), for the others: at the highest dose activity change, negative = inhibition, most hits filed as inhibitors; hit rate 4.4% among 390,000; also: potency is read from the fitted curve at half-maximal effect; % is scaled to controls: 0 for no effect and ±100 for the full control effect; nearly all actives have a fitted effect of over 50% in size
KAT2A inh: inhibitors of human GCN5L2 histone acetyltransferase | GCN5L2 HAT assay, ThioGlo1 CoA-SH fluorescence | Potency, µM (top dose mostly 58.9 µM), inactives show top-dose activity change, negative = inhibition, usual class: inhibitors | hit rate 0.21% among 390,000 | AID 504327; also: potency is read from the fitted curve at half-maximal effect; % is scaled to controls: 0 for no effect and ±100 for the full control effect
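Enzyme at 20nM final was mixed with library compounds for 15 min at room temperature. Peptide H3(1-25) at 75uM, acetyl-CoA at 70uM and ThioGlo1 at 50uM were then added. Plates were read immediately and after 20 min (Ex340nm/Em540nm).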
BAZ2B inh: BAZ2B (human) inhibition | Q9UIF8 | AlphaScreen BAZ2B-H3K14Ac peptide displacement | Potency, µM (doses to about 114 µM), for inactives: top-dose activity change, negative = inhibition, usual class: inhibitors | hit rate 4.4% among 360,000 | AID 504333; also: potency is read from the fitted curve at half-maximal effect; % is scaled to controls: 0 for no effect and ±100 for the full control effect; nearly all actives have a fitted effect of over 60% in size
Target sequence (Q9UIF8 whole entry, looked up): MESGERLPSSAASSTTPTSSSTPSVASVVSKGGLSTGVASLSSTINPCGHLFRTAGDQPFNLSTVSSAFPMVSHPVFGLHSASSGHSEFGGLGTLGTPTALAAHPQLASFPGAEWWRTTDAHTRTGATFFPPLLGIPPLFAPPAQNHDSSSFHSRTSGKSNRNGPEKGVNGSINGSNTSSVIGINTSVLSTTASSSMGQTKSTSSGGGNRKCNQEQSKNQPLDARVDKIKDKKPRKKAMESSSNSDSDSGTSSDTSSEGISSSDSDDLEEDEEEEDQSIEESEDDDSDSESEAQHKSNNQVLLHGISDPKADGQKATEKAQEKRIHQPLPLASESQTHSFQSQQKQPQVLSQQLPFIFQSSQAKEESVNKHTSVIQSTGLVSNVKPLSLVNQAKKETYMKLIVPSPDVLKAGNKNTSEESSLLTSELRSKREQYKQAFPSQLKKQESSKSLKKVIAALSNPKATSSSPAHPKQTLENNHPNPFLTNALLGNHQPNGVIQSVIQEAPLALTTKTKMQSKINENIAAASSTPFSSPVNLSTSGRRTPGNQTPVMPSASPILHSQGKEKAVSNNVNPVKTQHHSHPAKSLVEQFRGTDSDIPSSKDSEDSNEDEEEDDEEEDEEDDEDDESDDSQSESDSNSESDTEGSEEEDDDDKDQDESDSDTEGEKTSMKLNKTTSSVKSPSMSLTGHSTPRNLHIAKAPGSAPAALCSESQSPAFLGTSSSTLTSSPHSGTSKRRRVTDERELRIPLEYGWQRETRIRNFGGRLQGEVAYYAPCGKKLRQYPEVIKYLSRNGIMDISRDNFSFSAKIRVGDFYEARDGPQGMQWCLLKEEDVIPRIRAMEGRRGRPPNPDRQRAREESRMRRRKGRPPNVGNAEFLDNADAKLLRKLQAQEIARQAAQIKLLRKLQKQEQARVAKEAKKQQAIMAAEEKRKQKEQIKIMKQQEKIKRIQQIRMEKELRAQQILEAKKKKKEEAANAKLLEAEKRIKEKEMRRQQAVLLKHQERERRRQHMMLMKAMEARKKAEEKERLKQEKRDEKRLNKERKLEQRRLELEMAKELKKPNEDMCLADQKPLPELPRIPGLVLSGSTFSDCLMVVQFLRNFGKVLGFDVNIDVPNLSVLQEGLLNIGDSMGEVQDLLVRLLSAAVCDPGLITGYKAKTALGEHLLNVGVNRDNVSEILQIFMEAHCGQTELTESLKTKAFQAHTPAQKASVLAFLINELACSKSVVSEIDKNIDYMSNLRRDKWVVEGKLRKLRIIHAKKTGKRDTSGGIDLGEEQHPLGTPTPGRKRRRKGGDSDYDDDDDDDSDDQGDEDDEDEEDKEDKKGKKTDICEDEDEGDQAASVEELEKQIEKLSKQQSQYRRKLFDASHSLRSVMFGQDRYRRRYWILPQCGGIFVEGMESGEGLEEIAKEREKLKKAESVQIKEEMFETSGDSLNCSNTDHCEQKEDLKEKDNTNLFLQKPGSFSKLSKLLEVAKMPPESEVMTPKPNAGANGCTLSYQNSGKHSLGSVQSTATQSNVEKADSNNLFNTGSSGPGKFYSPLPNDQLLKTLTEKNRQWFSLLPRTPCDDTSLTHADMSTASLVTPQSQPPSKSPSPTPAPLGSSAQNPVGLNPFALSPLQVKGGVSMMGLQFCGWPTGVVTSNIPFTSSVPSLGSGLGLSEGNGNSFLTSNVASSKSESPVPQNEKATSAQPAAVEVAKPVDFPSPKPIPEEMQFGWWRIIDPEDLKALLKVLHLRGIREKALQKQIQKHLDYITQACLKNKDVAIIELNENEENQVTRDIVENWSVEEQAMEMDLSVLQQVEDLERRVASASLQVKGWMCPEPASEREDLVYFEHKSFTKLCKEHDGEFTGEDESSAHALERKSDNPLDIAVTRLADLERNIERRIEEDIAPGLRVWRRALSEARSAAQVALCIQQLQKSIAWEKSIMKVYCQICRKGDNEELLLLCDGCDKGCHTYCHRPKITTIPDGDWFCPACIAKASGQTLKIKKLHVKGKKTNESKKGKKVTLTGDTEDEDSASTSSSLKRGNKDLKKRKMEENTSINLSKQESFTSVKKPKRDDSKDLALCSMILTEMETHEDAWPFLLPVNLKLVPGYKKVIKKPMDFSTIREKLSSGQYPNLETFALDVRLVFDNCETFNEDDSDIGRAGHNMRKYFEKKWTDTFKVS
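In this displacement format the biotinylated H3(5-23) peptide acetylated at Lys14 serves as ligand at 50 nM, with BAZ2B at 50 nM in PBS pH 7.4 containing 0.01% Tween-20. Donor and acceptor beads are 10 ug/mL final.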
An asterisk follows results filed as active; ! = not active in a repeat; [ ] = another dose, or the depositor's remark. Unless noted, calls follow the shape of the dose curve; as a rule, active = well fitted curve in the direction sought with a large enough effect; inconclusive = small, poorly fitted or top-dose-only effect, or another doubt; inactive = no such curve, though single readings can be large; an effect the other way counts as inactive or inconclusive.

Screening Cc1ccc(S(=O)(=O)N(C)/N=C/c2ccc(N(C)C)cc2)cc1 returned PI5P4Ka inh -0.6, HP1b binding inh 39.8µM*, PLK1 PBD inh -2.8%, JMJD2A Tudor 22.4µM*, KAT2A inh -20.1% and BAZ2B inh 25.1µM*.
CCN(CC)c1ccc(NC(=O)CN(C)Cc2cccs2)cc1 was read as PI5P4Ka inh -17.5, HP1b binding inh 44.7µM*, PLK1 PBD inh -9.9%, JMJD2A Tudor 39.8µM*, KAT2A inh -3.6% and BAZ2B inh 31.6µM*.
For O=C1OC2(c3cc(I)c(O)c(I)c3Oc3c2cc(I)c(O)c3I)c2c(Cl)c(Cl)c(Cl)c(Cl)c21 the results were KAT2A inh 3.16µM*.
For COc1ccc(NC(=O)CC(NCCc2ccccc2)C(=O)O)c(OC)c1 (stereo not drawn) the results were PI5P4Ka inh -1.1, HP1b binding inh -4.6%, PLK1 PBD inh -8.7%, JMJD2A Tudor 4.47µM*, KAT2A inh -4.1% and BAZ2B inh -29.8%.
O=C(C1CCCC1)N1CCCC(Nc2ccc(F)cc2)C1 (stereo not drawn) was read as PI5P4Ka inh 12.8, HP1b binding inh 21.9%, PLK1 PBD inh -2.9%, JMJD2A Tudor -11.0%, KAT2A inh 0.7% and BAZ2B inh -22.2%.
Screening Cc1ccc2nc(-c3ccccc3)cn2c1 returned PI5P4Ka inh inconclusive, HP1b binding inh -4.5%, PLK1 PBD inh -2.5%, JMJD2A Tudor -23.8%, KAT2A inh -6.9% and BAZ2B inh -8.1%.
For COc1ccc(-c2c3c(=O)n(C)c(=O)n(C)c3cn2-c2ccccc2)cc1 the results were PI5P4Ka inh -7.6, HP1b binding inh 7.8%, PLK1 PBD inh -11.3%, JMJD2A Tudor -17.4%, KAT2A inh -9.5% and BAZ2B inh -35.5%.
For O=C(COC(=O)c1ccc(O)cc1)Nc1ccccc1 the results were PI5P4Ka inh 0.1, HP1b binding inh 64.1%, PLK1 PBD inh -5.6%, JMJD2A Tudor -6.1%, KAT2A inh 0.8% and BAZ2B inh -2.4%.
`COCCN(C(=O)CCl)C(C(=O)NC1CCCCC1)c1ccccc1C` (stereo not drawn) gave PI5P4Ka inh -3.2, HP1b binding inh 37.5%, PLK1 PBD inh -12.5%, JMJD2A Tudor -10.1%, KAT2A inh 5.6% and BAZ2B inh 7.1%.
`O=S(=O)(NCc1cc(-c2ccccc2Cl)no1)c1ccc(Cl)cc1` gave PI5P4Ka inh inconclusive, HP1b binding inh inconclusive, PLK1 PBD inh 3.77µM*, JMJD2A Tudor inconclusive, KAT2A inh -9.1% and BAZ2B inh 4.6%.
For O=C(CCC(=O)N/N=C/c1cc(Cl)cc(Cl)c1O)NCc1ccccc1 the results were PI5P4Ka inh -15.9, HP1b binding inh -2.1%, PLK1 PBD inh 9.47µM*, JMJD2A Tudor 28.2µM*, KAT2A inh -1.2% and BAZ2B inh 5.2%.
`Cc1[nH]c2ccc(C(=O)N3CCN(c4ccc(F)cc4)CC3)cc2c1C` gave PI5P4Ka inh 4.8, HP1b binding inh -24.0%, PLK1 PBD inh 1.2%, JMJD2A Tudor 50.1µM*, KAT2A inh -14.6% and BAZ2B inh 35.5µM*.
`Cc1nc(-c2ccc(O)c(O)c2)cs1` gave PI5P4Ka inh -6.8, HP1b binding inh inconclusive, PLK1 PBD inh inconclusive, JMJD2A Tudor 3.98µM*, KAT2A inh -6.6%[0.501 µM] and BAZ2B inh -36.4%.
`CCCCc1ccc(NS(=O)(=O)c2cc3c4c(c2)CC(=O)N4CCC3)cc1` gave HP1b binding inh 7.1%, JMJD2A Tudor -31.1%, KAT2A inh -7.5% and BAZ2B inh -9.6%.
CCC(=O)N1CCc2cc(S(=O)(=O)N3CCCCC3CC)ccc21 (stereo not drawn) was read as PI5P4Ka inh 0.9, HP1b binding inh 45.2%, PLK1 PBD inh -18.1%, JMJD2A Tudor -12.8%, KAT2A inh 1.5% and BAZ2B inh -8.5%.
Screening COc1ccc(-c2nnc(NC(=O)C3CCCN3S(=O)(=O)c3cccs3)o2)cc1 (stereo not drawn) returned PI5P4Ka inh -8.9, HP1b binding inh 23.6%, PLK1 PBD inh -1.1%, JMJD2A Tudor inconclusive, KAT2A inh -0.2% and BAZ2B inh 50.1µM*.
`CC1CCc2c(sc(NC(=O)c3ccco3)c2C(=O)O)C1` (stereo not drawn) gave PI5P4Ka inh -18.9, HP1b binding inh 8.6%, PLK1 PBD inh -12.4%, JMJD2A Tudor -16.1%, KAT2A inh -8.2% and BAZ2B inh 21.2%.
For CCOC(=O)C1=C(C)N=c2s/c(=C\c3ccc(OC(C)=O)c(OCC)c3)c(=O)n2C1/C=C/c1ccccc1 (stereo not drawn) the results were PI5P4Ka inh -26.2, HP1b binding inh 3.1%, PLK1 PBD inh 1.8%, JMJD2A Tudor 44.7µM*, KAT2A inh -3.3% and BAZ2B inh 1.8%.
`Cc1ccc(NC(=O)c2nc(S(=O)(=O)Cc3ccccc3C)ncc2Cl)cc1C` gave PI5P4Ka inh 1.7, HP1b binding inh -24.2%[57 µM], PLK1 PBD inh 26.7µM*, JMJD2A Tudor 12.6µM*, KAT2A inh -6.9% and BAZ2B inh -33.8%.
Screening CC(C)[C@H](NC(=O)c1ccccc1Cl)C(=O)Nc1nc(-c2ccccn2)cs1 returned PI5P4Ka inh -11.6, HP1b binding inh 18.4%, PLK1 PBD inh -3.6%, JMJD2A Tudor 44.7µM*, KAT2A inh -12.7% and BAZ2B inh 31.6µM*.
CCc1nn2c(=O)cc(COC(=O)CNC(=O)c3ccccc3)nc2s1 was read as HP1b binding inh -14.2%, JMJD2A Tudor -16.7%, KAT2A inh -7.9% and BAZ2B inh -14.6%.
`CC1(C)CC(=O)C(Sc2ccccc2)=C(O)C1` gave PI5P4Ka inh -2.1, HP1b binding inh 59.5%, PLK1 PBD inh 11.9µM*, JMJD2A Tudor 2.8%, KAT2A inh -2.8% and BAZ2B inh -12.3%.
Cc1ccc(-c2n[nH]c(=S)n2/N=C/c2ccc(C)s2)cc1 was read as PI5P4Ka inh -7.3, HP1b binding inh 29.7%, PLK1 PBD inh -17.3%, JMJD2A Tudor inconclusive, KAT2A inh -1.4% and BAZ2B inh -37.1%.
`Cc1nc(C)c(-c2ccn(C(=O)NC(C)C)n2)s1` gave PI5P4Ka inh -13.3, HP1b binding inh 4.1%, PLK1 PBD inh -0.6%, JMJD2A Tudor 0.7%, KAT2A inh 3.9% and BAZ2B inh -11.8%.
`CN(C(=O)COC(=O)CNC(=O)c1sc2ccccc2c1Cl)C1CCS(=O)(=O)C1` (stereo not drawn) gave PI5P4Ka inh 3.3, HP1b binding inh 18.4%, PLK1 PBD inh -1.6%, JMJD2A Tudor -8.9% and KAT2A inh -1.8%.

Screening data from PubChem BioAssay.
